# Measured values published in PubChem BioAssay (EPA / NIEHS).
# Active and inactive are the calls of the source. How the source made its calls: active means hit-call score of the fitted dose curve at least 0.9, where 1 is the maximum; inactive means score below 0.9.
# Test: STM_H9_OrnithineISnorm_perc: Stemina devTOX quickPredict H9 human embryonic stem cell (hESC)-based Assay for Ornithine (ORN) Metabolite Biomarker, Normalized (AID 2283712);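 further: ornithine released into spent medium during last day measured by mass spectrometry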
# From the text: STM_H9_secretome utilizes undifferentiated H9 cells to measure relative changes in two metabolites, ornithine (ORN) and cystine (CYSS) in the secretome, targeting a critical drop in the ORN/CYSS ratio as a biomarker for developmental toxicity.STM_H9_OrnithineISnorm is one of 10 components calculated in the STM_H9_secretome assay. It measures the integrated area of the endogenous ornithine normalized to the spiked-in isotopically labeled standard and to the median value of the 0.1% DMSO neutral control treatment using UPLC-HRMS technology.Data from the assay component STM_H9_OrnithineISnorm_perc was analyzed at the assay endpoint STM_H9_OrnithineISnorm_perc in the positive analysis fitting direction relative to DMSO as the negative control and baseline of activity. Using a type of binding reporter, gain or loss-of-signal activity can be used to understand relative metabolite change.
# H9 hESCs maintained in a pluripotent state were exposed to test compound for 72h with chemical replenishment with media replacement every 24h. Cell-conditioned media from the final 24-h treatment period was collected for analysis of the targeted biomarker, and cell viability of the corresponding cell layer was assessed. The chemical library was tested in blinded fashion. Each test plate included 1uM Methotrexate (MTX; Selleck Chemicals, Houston, Texas) as a positive reference, 5 nM MTX as a negative reference, 0.1% DMSO as the neutral (vehicle) control, and sample-level media blanks.H9 cell-conditioned media from the final 24-h treatment period was collected for analysis of the targeted biomarker and cell viability was measured from the corresponding cell layer. Cell viability was measured using the CellTiter-Fluor assay (Promega, Madison, Wisconsin) based on proteolytic cleavage of a substrate to fluorescent signal proportional to the number of living cells. The cell viability Relative Fluorescence Unit (RFU) was background corrected and normalized to mean RFU of the neutral control (0.1% DMSO). The collected H9-cell-conditioned media samples were processed for targeted biomarker analysis as described (Palmer et al., 2013). Briefly, spent media samples were deproteinized (40% acetonitrile) and processed for UPLC-HRMS. Data acquisition was performed using 4 separate UPLC-HRMS systems, consisting of an Agilent 1290 Infinity LC system (Agilent Technologies) interfaced with an Agilent high-resolution mass spectrometer (models G6520A, G6520B, G6530A, and G6224A). A Waters Acquity UPLC BEH Amide column (2.1mm x 50mm, 1.7lm particle size; Waters, Milford, Massachusetts) maintained at 40C was applied for separation of metabolites using a 6.5min solvent gradient with 0.1% formic acid in water and 0.1% formic acid in acetonitrile (1.0ml/min flow rate). Data were acquired using MassHunter Acquisition software (version B 04.00, Agilent Technologies). The extracted ion chromatogram (EIC) areas for ORN, CYSS, and their respective spike-in C13-standards were determined using the Agilent MassHunter Quantitative Analysis software, version B.05.00 or newer (Agilent Technologies), and data were normalized as described in Palmer et al. (2017).
SMILES,AC50,outcome
CCN(CC)CCNc1ccc(CNC=O)c2sc3ccc(OC)cc3c(=O)c12,7.85 µM (active),
CN1CCN(c2ccccc2/C=C2\SCCN(c3ccc(Cl)c(Cl)c3)C2=O)CC1,6.56 µM (active),
C[C@@H]1C[C@H]2[C@@H]3CCC4=CC(=O)C=C[C@]4(C)[C@@]3(F)[C@@H](O)C[C@]2(C)[C@@]1(O)C(=O)COP(=O)(O)O,,inactive
O=C(O)Cc1cc(I)c(Oc2cc(I)c(O)c(I)c2)c(I)c1,,inactive
CCCCCCCCCCCCc1ccccc1S(=O)(=O)O,0.00695 µM (active),
Nc1cccc2c(N)cccc12,,inactive
CCc1ccc(CCOc2ccc(CC3SC(=O)NC3=O)cc2)nc1 (stereo unspecified),72.1 µM (active),
CN1CCC[C@H]1c1cccnc1,,inactive
Cc1cc(CCN2CCN(c3nsc4ccccc34)CC2)cc2c1NC(=O)CC2(C)C,5 µM (active),
c1ccc2c(c1)ccc1ccccc12,88.8 µM (active),
N#C[C@@H]1CC(F)(F)CN1C(=O)CNC1CC2CCC(C1)N2c1ncccn1 (stereo partly specified),,inactive
COc1ccc([N+](=O)[O-])cc1N,,inactive
C#C[C@]1(O)CC[C@H]2[C@@H]3CCC4=CC(=O)CC[C@@H]4[C@H]3CC[C@@]21C,74.6 µM (active),
CC1=C(/C=C/C(C)=C/C=C/C(C)=C/C(=O)O)C(C)(C)CCC1,0.0785 µM (active),
O=C(OCCOCCOC(=O)c1ccccc1)c1ccccc1,,inactive
CN(C)C=O,,inactive
